Measured values published in publication PMC7862700, “An all-to-all approach to the identification of sequence-specific readers for epigenetic DNA modifications on cytosine”.

Columns and labels:
Test in all cases: DAPPL (digital affinity profiling via proximity ligation, sequencing); 10 mM Tris-HCl pH 7.5, 50 mM NaCl, 1 mM DTT, 4% glycerol, room temperature, 30 min; GST-TFs on glutathione beads, 16-mer random dsDNA library, 0.1% formaldehyde crosslink after washing; high values mean tight binding
FEV = molecular target: T1, FEV (Homo sapiens, UniProt Q99581 1-238); conditions: protein: recombinant; tags: N-terminal GST; dsDNA, one strand shown
T1 sequence: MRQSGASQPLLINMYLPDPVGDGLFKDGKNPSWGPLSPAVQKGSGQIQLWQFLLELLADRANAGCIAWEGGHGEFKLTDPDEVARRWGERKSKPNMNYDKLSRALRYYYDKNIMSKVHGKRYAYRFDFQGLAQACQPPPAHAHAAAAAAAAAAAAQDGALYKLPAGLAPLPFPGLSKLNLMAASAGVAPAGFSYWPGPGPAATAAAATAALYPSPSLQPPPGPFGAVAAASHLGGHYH
How it was run: (§1)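 Human transcription factors carrying a GST fusion were produced in yeast, bound to glutathione beads, tagged with DNA barcodes and pooled together with a tag-only sample. Each pool was held with 200 nmole of a random double-stranded 16-mer DNA library in Tris/NaCl/DTT/glycerol buffer for 30 min at room temperature, then washed, crosslinked in 0.1% formaldehyde, proximity-ligated with BsaI/T4 ligase (1 h, 37 °C), PCR-amplified and sequenced on an Illumina NextSeq500. Binding signal is the read frequency of each hexamer for a given factor divided by its frequency in the tag-only sample.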

ETV5 = ETV5 (Homo sapiens, UniProt P41161 1-510); conditions: protein: recombinant; tags: N-terminal GST; dsDNA, one strand shown
Sequence of ETV5 (P41161 whole entry): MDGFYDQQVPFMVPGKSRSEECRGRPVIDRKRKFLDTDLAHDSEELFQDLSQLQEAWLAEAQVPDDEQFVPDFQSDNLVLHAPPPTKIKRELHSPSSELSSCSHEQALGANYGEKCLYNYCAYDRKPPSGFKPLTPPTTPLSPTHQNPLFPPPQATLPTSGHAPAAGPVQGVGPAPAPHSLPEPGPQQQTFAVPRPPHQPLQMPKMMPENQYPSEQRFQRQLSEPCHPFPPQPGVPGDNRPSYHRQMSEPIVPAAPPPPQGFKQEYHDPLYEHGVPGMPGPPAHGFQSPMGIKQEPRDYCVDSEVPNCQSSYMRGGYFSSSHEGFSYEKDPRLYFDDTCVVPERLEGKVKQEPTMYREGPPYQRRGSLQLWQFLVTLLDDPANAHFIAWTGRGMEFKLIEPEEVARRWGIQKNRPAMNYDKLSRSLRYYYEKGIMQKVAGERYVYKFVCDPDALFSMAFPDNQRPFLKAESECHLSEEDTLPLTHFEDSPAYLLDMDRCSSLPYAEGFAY
How it was run: as §1

HSF1 = HSF1 (Homo sapiens, UniProt Q00613 1-529); conditions: protein: recombinant; tags: N-terminal GST; chain copies: 3; dsDNA, one strand shown
Sequence of HSF1 (Q00613 whole entry): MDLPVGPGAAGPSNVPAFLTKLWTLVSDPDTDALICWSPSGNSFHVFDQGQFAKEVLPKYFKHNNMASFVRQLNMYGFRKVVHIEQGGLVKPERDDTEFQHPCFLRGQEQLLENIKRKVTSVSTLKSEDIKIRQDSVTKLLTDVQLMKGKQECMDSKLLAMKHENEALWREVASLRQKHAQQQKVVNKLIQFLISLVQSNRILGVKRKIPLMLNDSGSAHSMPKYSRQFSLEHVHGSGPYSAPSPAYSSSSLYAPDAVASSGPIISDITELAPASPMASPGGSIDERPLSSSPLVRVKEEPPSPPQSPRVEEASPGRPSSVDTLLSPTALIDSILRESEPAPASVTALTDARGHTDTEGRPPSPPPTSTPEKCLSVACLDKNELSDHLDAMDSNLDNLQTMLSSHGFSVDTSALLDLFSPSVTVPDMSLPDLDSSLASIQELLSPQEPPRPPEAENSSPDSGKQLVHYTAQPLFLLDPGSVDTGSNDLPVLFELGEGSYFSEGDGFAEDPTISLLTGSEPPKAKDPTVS
How it was run: as §1

SPIC = molecular target: T2, SPIC (Homo sapiens, UniProt Q8N5J4 1-248); conditions: protein: recombinant; tags: N-terminal GST; dsDNA, one strand shown
T2 sequence: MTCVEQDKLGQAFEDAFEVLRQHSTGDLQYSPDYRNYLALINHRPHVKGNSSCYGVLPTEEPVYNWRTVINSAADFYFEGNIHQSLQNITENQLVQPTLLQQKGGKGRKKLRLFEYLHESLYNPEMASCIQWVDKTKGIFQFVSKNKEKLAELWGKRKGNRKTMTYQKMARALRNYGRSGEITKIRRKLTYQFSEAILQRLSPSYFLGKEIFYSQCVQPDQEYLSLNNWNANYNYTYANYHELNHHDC
How it was run: as §1

ELF4 = ELF4 (Homo sapiens, UniProt Q99607 1-663); conditions: protein: recombinant; tags: N-terminal GST; dsDNA, one strand shown
Sequence of ELF4 (Q99607 whole entry): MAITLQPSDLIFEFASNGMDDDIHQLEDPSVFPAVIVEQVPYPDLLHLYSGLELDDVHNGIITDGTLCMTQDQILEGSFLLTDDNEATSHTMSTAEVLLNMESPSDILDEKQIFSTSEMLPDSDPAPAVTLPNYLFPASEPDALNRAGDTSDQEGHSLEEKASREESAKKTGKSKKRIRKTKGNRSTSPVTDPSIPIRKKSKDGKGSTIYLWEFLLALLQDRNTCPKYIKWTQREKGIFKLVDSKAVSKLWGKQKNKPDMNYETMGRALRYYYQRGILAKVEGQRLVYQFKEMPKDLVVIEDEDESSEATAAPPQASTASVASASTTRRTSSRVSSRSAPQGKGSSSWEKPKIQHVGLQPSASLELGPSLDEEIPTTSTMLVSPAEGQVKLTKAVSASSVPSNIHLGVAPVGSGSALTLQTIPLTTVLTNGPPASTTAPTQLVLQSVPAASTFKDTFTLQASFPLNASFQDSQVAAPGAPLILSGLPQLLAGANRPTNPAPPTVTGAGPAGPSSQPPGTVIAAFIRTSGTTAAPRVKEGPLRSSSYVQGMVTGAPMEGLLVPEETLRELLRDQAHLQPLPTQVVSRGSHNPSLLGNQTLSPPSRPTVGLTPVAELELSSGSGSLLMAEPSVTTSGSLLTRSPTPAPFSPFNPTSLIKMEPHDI
How it was run: as §1

ELK4 = molecular target: T3, ELK4 (Homo sapiens, UniProt P28324-2 1-405); conditions: protein: recombinant; tags: N-terminal GST; dsDNA, one strand shown
T3 sequence: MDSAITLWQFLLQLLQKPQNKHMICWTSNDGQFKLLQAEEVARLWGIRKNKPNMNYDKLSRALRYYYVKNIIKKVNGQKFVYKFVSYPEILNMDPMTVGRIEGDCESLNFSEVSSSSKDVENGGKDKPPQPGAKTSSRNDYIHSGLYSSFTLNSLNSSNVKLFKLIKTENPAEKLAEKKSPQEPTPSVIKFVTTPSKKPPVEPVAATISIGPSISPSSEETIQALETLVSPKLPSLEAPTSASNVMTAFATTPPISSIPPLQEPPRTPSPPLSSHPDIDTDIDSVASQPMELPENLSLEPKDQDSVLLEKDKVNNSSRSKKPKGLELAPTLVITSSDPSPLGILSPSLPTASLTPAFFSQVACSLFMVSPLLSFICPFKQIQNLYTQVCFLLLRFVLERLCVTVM
How it was run: as §1

ETV2 = molecular target: T4, ETV2 (Homo sapiens, UniProt O00321 1-342); conditions: protein: recombinant; tags: N-terminal GST; dsDNA, one strand shown
T4 sequence: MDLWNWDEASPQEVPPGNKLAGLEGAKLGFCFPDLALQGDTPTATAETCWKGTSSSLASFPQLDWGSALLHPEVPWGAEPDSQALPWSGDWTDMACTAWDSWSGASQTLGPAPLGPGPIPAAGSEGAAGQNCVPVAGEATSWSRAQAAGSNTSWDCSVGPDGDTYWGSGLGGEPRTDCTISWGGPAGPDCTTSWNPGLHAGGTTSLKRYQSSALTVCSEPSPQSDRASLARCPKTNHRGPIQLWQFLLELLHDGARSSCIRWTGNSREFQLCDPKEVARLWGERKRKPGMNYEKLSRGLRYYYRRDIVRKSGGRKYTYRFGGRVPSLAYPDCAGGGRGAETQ
How it was run: as §1

ELF3 = molecular target: T5, ELF3 (Homo sapiens, UniProt P78545 1-371); conditions: protein: recombinant; tags: N-terminal GST; dsDNA, one strand shown
T5 sequence: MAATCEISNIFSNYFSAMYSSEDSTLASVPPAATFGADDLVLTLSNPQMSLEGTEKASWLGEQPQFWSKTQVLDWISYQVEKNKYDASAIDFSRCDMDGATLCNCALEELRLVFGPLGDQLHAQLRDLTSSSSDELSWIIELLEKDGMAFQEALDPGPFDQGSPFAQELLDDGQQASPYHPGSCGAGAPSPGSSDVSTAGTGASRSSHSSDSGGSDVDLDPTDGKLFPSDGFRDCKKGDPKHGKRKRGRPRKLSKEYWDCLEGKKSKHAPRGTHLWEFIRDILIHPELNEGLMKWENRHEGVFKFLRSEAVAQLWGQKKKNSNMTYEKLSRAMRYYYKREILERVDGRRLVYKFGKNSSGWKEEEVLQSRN
How it was run: as §1

CRX = CRX (Homo sapiens, UniProt O43186 1-299); conditions: protein: recombinant; tags: N-terminal GST; dsDNA, one strand shown
Sequence of CRX (O43186 whole entry): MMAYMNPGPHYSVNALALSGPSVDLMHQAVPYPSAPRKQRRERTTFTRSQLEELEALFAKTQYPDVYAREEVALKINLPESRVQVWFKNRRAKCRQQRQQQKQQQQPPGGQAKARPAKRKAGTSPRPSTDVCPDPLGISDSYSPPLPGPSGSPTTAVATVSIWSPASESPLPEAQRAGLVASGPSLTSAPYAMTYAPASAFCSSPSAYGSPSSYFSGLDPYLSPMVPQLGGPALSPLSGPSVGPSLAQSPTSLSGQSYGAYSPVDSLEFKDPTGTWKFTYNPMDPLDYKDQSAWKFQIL
How it was run: as §1

ETV1 = ETV1 (Homo sapiens, UniProt P50549 1-477); conditions: protein: recombinant; tags: N-terminal GST; dsDNA, one strand shown
Sequence of ETV1 (P50549 whole entry): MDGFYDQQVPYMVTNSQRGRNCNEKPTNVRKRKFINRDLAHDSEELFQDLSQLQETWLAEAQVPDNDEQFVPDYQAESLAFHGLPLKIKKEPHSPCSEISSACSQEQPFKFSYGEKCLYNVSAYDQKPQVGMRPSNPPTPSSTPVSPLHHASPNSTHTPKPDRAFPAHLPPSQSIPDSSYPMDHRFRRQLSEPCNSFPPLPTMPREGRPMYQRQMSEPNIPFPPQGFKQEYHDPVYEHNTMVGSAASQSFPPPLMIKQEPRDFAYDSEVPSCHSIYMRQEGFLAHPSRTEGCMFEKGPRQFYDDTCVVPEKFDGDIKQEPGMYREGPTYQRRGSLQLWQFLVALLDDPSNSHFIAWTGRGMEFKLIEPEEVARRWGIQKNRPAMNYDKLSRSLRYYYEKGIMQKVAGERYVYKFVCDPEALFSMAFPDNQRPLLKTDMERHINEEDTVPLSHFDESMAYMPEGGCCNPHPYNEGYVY
How it was run: as §1

CGTTCG
binding signal (FEV): 1.1 fold enrichment (6-mer frequency, TF over GST control)
binding signal (ETV5): 1.2 fold enrichment (6-mer frequency, TF over GST control)
binding signal (HSF1): 1.43 fold enrichment (6-mer frequency, TF over GST control)
binding signal (SPIC): 1.16 fold enrichment (6-mer frequency, TF over GST control)
binding signal (ELF4): 1.32 fold enrichment (6-mer frequency, TF over GST control)
binding signal (ELK4): 1.22 fold enrichment (6-mer frequency, TF over GST control)
binding signal (ETV2): 1.44 fold enrichment (6-mer frequency, TF over GST control)
binding signal (ELF3): 1.08 fold enrichment (6-mer frequency, TF over GST control)
binding signal (CRX): 1.04 fold enrichment (6-mer frequency, TF over GST control)
binding signal (ETV1): 1.19 fold enrichment (6-mer frequency, TF over GST control)
